From PubChem BioAssay
The source made the active and inactive calls.

What was measured:
[1] = small molecules captured by biotinylated probe aFSTL3 – biochemical, small-molecule microarray, fluorescence 635/667, stem cell growth factor project, primary screen (AID 1064); conditions: higher = more signal;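 note: measures binding of the biotinylated anti-FSTL3 antibody to printed compounds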
[2] = binders from COS7 lysate, DM2A8 probe, primary screen, torsin A project, cell lysate, small-molecule microarray, fluorescence 635/667 (AID 1065); conditions: higher = more signal, COS7 lysate expressing mutant human TOR1A
[3] = small molecules captured by biotinylated probe aFGF2 – biochemical, small-molecule microarray, fluorescence 635/667, stem cell growth factor project, primary screen (AID 1067); conditions: higher = more signal;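 note: measures binding of biotinylated aFGF2 protein to printed compounds on slides; z-score merges feature fluorescence and signal-to-noise across triplicate slides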
[4] = small molecules captured by biotinylated probe aFGF10 – biochemical, small-molecule microarray, fluorescence 635/667, stem cell growth factor project, primary screen (AID 1071); conditions: higher = more signal;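 note: score merges 667 nm spot intensity and signal to noise from triplicate slides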
[5] = molecular target: Neurogenic locus notch homolog protein 2 (Homo sapiens) (UniProt Q04721); experiment: small molecules binding Notch2 protein – biochemical, small-molecule microarray, 635 nm fluorescence, stem cell growth factors, primary screen (AID 1073); conditions: higher = more signal
Neurogenic locus notch homolog protein 2 (Homo sapiens), sequence (Q04721 whole entry, looked up, canonical isoform): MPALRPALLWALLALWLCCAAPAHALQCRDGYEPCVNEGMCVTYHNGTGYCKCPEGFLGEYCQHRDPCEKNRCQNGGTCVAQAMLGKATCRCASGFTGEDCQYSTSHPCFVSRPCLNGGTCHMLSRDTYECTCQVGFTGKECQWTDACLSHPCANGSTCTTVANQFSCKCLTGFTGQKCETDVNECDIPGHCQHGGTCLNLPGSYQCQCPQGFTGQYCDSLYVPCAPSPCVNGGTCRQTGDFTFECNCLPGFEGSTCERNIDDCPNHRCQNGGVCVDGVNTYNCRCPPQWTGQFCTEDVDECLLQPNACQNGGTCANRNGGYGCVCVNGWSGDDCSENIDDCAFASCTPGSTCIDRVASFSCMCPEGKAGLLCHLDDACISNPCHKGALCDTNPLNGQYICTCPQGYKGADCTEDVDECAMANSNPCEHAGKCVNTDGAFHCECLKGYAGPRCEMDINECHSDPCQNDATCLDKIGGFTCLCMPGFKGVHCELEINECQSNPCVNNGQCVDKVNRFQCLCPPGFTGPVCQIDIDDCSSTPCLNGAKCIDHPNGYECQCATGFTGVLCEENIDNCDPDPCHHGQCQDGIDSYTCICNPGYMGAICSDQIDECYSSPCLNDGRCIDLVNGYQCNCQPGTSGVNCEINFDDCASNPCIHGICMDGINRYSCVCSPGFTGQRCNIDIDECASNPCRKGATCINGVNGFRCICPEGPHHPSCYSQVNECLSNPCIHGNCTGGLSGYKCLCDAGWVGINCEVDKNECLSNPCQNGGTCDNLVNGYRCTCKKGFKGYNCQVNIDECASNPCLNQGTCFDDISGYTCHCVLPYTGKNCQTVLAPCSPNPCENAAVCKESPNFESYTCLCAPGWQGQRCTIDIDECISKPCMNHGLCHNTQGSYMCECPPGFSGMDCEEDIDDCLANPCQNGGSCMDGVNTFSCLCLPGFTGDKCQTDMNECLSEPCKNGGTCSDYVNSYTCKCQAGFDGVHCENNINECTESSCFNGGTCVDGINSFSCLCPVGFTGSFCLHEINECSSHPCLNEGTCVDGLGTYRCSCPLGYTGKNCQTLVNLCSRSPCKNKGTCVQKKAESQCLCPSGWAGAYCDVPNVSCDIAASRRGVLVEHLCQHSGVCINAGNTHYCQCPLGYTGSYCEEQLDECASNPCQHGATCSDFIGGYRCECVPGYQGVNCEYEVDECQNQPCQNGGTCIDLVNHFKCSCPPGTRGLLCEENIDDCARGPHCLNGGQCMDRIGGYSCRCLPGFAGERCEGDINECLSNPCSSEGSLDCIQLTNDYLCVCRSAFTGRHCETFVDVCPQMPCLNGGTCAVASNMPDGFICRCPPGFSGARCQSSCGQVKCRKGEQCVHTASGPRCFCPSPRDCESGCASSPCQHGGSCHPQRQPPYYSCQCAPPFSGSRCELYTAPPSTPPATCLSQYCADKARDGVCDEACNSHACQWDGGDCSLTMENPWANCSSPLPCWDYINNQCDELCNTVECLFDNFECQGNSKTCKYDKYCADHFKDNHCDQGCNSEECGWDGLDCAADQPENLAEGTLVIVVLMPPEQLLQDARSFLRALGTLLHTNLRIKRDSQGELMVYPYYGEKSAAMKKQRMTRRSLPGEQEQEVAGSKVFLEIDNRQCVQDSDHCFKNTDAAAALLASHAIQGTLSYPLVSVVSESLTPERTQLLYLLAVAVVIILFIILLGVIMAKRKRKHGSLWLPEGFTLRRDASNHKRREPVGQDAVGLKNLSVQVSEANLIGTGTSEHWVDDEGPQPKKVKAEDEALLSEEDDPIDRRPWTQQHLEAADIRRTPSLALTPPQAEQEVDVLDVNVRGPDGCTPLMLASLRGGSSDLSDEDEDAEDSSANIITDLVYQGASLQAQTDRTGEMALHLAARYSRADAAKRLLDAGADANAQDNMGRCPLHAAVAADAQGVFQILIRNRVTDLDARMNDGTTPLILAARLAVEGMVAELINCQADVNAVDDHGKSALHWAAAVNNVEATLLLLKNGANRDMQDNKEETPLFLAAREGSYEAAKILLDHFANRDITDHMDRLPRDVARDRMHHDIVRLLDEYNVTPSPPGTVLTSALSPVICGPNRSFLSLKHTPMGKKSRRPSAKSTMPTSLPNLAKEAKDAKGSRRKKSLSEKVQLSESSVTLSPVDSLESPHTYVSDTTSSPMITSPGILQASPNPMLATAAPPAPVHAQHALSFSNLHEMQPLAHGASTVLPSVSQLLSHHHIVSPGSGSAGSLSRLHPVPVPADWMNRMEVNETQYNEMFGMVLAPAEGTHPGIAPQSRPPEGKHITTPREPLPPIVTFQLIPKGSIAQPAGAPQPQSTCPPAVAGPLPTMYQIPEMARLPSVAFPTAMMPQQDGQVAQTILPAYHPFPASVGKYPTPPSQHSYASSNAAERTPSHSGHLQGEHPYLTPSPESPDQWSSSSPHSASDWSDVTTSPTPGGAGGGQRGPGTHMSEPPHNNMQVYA

[6] = molecular target: Pro-neuregulin-1, membrane-bound isoform (Homo sapiens) (UniProt Q02297); experiment: small molecules binding neuregulin-1 protein – biochemical, small-molecule microarray, fluorescence 635/667, psychiatric disease protein project, primary screen (AID 1075); conditions: NRG1 binding, 635 nm fluorescence, higher = more signal;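 note: score combines 667 nm spot fluorescence with signal to noise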
Pro-neuregulin-1, membrane-bound isoform (Homo sapiens), sequence (Q02297 whole entry, looked up, the tested form may be a part, canonical isoform): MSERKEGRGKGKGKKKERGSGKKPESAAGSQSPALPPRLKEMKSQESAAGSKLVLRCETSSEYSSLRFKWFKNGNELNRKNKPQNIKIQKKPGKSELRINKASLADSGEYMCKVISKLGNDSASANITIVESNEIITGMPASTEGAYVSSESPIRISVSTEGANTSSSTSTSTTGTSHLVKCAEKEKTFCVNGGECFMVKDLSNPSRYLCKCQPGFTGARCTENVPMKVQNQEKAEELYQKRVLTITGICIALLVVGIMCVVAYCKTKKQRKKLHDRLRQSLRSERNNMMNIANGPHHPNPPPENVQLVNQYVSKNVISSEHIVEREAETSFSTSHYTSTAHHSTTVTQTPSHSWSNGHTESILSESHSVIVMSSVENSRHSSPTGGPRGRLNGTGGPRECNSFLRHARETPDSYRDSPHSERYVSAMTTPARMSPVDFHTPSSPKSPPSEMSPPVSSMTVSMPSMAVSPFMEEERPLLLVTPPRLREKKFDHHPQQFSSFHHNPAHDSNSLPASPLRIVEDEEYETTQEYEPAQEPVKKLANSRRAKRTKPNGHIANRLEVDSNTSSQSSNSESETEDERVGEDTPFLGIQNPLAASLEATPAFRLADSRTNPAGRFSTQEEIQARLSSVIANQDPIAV

[7] = system: Neuregulin-1 EGF-like domain; experiment: small molecules binding NRG1 EGF domain – biochemical, small-molecule microarray, 635 nm fluorescence, primary screen (AID 1081); conditions: higher = more signal;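 note: binding of the protein to compounds printed on small-molecule microarray slides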
[8] = FRG1 expression reporter modulators in myotubes – cell-based, C2C12 myotubes, firefly/Renilla luciferase, luminescence, FRG1 inhibition for FSHD, primary screen (AID 1084); conditions: FRG1 promoter luciferase, higher = more signal, called active from +8 up or from −8 down
[9] = small molecules captured by biotinylated probe aFST – biochemical, small-molecule microarray, fluorescence 635/667, stem cell growth factor project, primary screen (AID 1086); conditions: higher = more signal;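 note: score merges 667 nm fluorescence with signal-to-noise of each printed compound spot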
[10] = binders of probe aHhip on microarray, primary screen, stem cell growth factor project, biochemical, small-molecule microarray, fluorescence 635/667 (AID 1087); conditions: higher = more signal;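 note: score merges spot fluorescence at 667nm with spot signal to noise ratio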
[11] = system: PRMT1 (protein arginine N-methyltransferase 1); experiment: small molecules binding arginine methyltransferase PRMT1 – biochemical, small-molecule microarray, 635 nm fluorescence, primary screen (AID 1088); conditions: higher = more signal;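 note: binding of Prmt1 protein to compounds spotted on small-molecule microarray slides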
[12] = growth effects on S. cerevisiae YJM789 – YJM789 clinical isolate, OD600, 24 h, basal, primary screen (AID 1089); conditions: higher = more signal, called active from +8 up or from −8 down;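 note: growth of clinical yeast isolate S. cerevisiae YJM 789 seeded 1000 cells per well; test concentration not given here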
[13] = S. pombe growth modifiers, basal conditions – strain 972, OD600, 24 h, no modulator, primary screen (AID 1090);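 note: basal condition with compound alone and no growth modifier present; test concentration not given here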; conditions: S. pombe 972 growth, higher = more signal, called active from +8 up or from −8 down
[14] = budding yeast growth modifiers under rapamycin – strain BY4716, OD600, 96 h, primary screen (AID 1091); note: test concentration not given here; conditions: S. cerevisiae BY4716 + rapamycin, higher = more signal, called active from +8 up or from −8 down
[15] = molecular target: Torsin-1A-interacting protein 2 (Homo sapiens) (UniProt Q8NFQ8); experiment: small molecules binding lysate-expressed LULL1 – cell lysate, human LULL1 lysate, 635/667 nm fluorescence, primary screen (AID 1092); conditions: small-molecule microarray, hLULL1 lysate binding, 635 nm fluorescence; higher = more signal;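 note: probe is lysate of COS7 cells overexpressing human LULL1; score merges per-feature 667 nm fluorescence with signal-to-noise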
Torsin-1A-interacting protein 2 (Homo sapiens), sequence (Q8NFQ8 whole entry, looked up): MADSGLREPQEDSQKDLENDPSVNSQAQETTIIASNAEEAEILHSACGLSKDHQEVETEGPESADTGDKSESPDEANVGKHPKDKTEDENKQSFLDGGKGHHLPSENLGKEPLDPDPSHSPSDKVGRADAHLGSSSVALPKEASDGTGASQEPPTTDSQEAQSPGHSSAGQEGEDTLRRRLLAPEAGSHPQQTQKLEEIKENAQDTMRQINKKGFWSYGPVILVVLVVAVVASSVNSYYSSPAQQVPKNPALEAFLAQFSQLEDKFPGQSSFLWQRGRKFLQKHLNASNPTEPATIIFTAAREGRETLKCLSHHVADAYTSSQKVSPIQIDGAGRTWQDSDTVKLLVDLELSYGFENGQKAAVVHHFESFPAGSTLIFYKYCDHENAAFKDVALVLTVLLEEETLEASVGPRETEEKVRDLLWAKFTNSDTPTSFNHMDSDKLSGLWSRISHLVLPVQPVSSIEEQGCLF

[16] = optical density change of DRC41 E. coli – strain DRC41, OD650, 24 h, E. coli filamentation project, primary screen (AID 1093);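 note: MC1000 strain lacking acrAB efflux and sulA so SOS filamentation is blocked; test concentration not given here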; conditions: E. coli DRC41 growth, higher = more signal, called active from +8 up or from −8 down
[17] = probe aLefty2 binding to arrayed compounds – biochemical, biotinylated probe, 635/667 nm fluorescence, primary screen (AID 1094); conditions: small-molecule microarray, higher = more signal;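 note: score merges spot fluorescence near 667 nm with spot signal-to-noise ratio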
[18] = system: Noggin (protein binding on small-molecule microarray); experiment: small molecules binding Noggin protein – biochemical, 635/667 nm fluorescence, primary screen (AID 1095); conditions: 635 nm fluorescence, higher = more signal;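 note: score merges 667 nm feature fluorescence with signal to noise over triplicate slides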
[19] = molecular target: Neurogenic locus notch homolog protein 3 (Homo sapiens) (UniProt Q9UM47); experiment: small molecules binding NOTCH3 protein – biochemical, 635/667 nm fluorescence, primary screen (AID 1096); conditions: small-molecule microarray, 635 nm fluorescence, higher = more signal
[20] = probe aEGFR binding to arrayed compounds – biochemical, biotinylated probe, 635/667 nm fluorescence, primary screen (AID 1097); conditions: small-molecule microarray, higher = more signal;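 note: probe is a biotinylated anti-EGFR antibody binding compounds printed on slides; score combines fluorescence near 667 nm and signal to noise of each spot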

| Structure (SMILES) | composite z-score [1] | composite z-score [2] | composite z-score [3] | composite z-score [4] | composite z-score [5] | composite z-score [6] | composite z-score [7] | z-score [8] | composite z-score [9] | composite z-score [10] | composite z-score [11] | z-score [12] | z-score [13] | z-score [14] | composite z-score [15] | z-score [16] | composite z-score [17] | composite z-score [18] | composite z-score [19] | composite z-score [20] |
| --- | --- | --- | --- | --- | --- | --- | --- | --- | --- | --- | --- | --- | --- | --- | --- | --- | --- | --- | --- | --- |
| [N-]=[N+]=Nc1ccccc1C[C@]1(C(=O)N2CCOCC2)N=C(c2ccc(OCCCO)cc2)O[C@H]1c1ccccc1 | 0.747 | 1.49 | 0.17 | 0.983 | 1.48 | 1.13 | 1.23 | -1.62 (inactive) | 1.29 | 0.348 | 1.55 | 0.491 (inactive) | -8.46 (active) | 1.42 (inactive) | 2.69 | 1.94 (inactive) | 0.178 | 0.593 | 0.871 | 0.134 |
| [N-]=[N+]=Nc1ccccc1[C@H]1OC(c2ccc(OCCCO)cc2)=N[C@@]1(Cc1ccccc1)C(=O)N1CCCCC1 | 0.308 | -0.182 | -0.0044 | 0.692 | 1.63 | 1.01 | 1.32 | -1.02 (inactive) | 0.763 | -0.0994 | 1.54 | -2.09 (inactive) | 0.708 (inactive) | 2.21 (inactive) | 3.29 | 0.774 (inactive) | 0.339 | 0.94 | 1.08 | 0.286 |
| C#CCN([C@@H](Cc1ccc(O)cc1)C(=O)OC)[C@@H](/C=C/C1CC1)[C@H](O)Cc1ccccc1 | 0.164 | -0.112 | -0.0732 | -0.37 | -0.791 | -0.737 | 0.356 | -3.55 (inactive) | -0.09 | -0.337 | 0.0371 | -0.686 (inactive) | -4.05 (inactive) | 0.417 (inactive) | -0.0965 | -1.17 (inactive) | -0.241 | 0.0698 | 0.337 | -0.13 |
| O=C(NCc1ccccc1)[C@@H]1c2ccccc2C(=O)N(Cc2ccccc2C(F)(F)F)[C@H]1c1ccc(CO)cc1 | -0.234 | 0.55 | -0.0451 | -0.0459 | -0.927 | 0.48 | 1.25 | -3.23 (inactive) | -0.428 | -0.293 | 1.45 | 0.397 (inactive) | 0.234 (inactive) | -0.0066 (inactive) | 1.83 | 0.479 (inactive) | -0.179 | -0.483 | -0.0406 | -0.212 |
| CC[C@H]1C2=C3C(CC[C@H]4C(OCc5ccc(F)cc5C(F)(F)F)OC[C@](C)([C@@H]34)N(C(=O)OC(C)(C)C)C2)C(COC)C1COC (stereo not given in full) | -0.117 | -0.281 | 0.0253 | 0.0921 | 0.84 | 0.336 | -0.0151 | 1.18 (inactive) | 0.857 | -0.329 | -0.728 | 0.242 (inactive) | 0.78 (inactive) | 0.153 (inactive) | 1.68 | -0.773 (inactive) | 0.0392 | -0.207 | 0.949 | -0.113 |
| [N-]=[N+]=NCc1ccccc1C[C@@]1(C(=O)NCc2ccccc2)N=C(c2ccc(OCCCO)cc2)O[C@@H]1c1ccccc1N=[N+]=[N-] | 0.298 | 0.421 | 0.0075 | 0.629 | 1.33 | 1.07 | 1.1 | -1.81 (inactive) | 1.27 | 0.143 | 1.18 | -1.38 (inactive) | 1.57 (inactive) | 6.91 (inactive) | 2.88 | 0.213 (inactive) | 0.198 | -0.247 | 0.412 | -0.0831 |
| COCCCNC(=O)[C@@]1(Cc2ccccc2N=[N+]=[N-])COC(c2ccc(OCCCO)cc2)=N1 | 0.846 | 0.0792 | 0.146 | 0.805 | 1 | 1.54 | 1.27 | 0.554 (inactive) | 0.734 | -0.274 | 1.43 | -0.0885 (inactive) | -1.52 (inactive) | 0.0734 (inactive) | 3.13 | 1.39 (inactive) | 0.219 | 0.0137 | 0.0417 | 0.507 |
| CCCCC(=C=CC[C@@H](O)c1ccccc1OCCO)C[C@@H](O)COCc1ccccc1 | -0.0745 | 0.0282 | -0.101 | -0.333 | -0.768 | 0.852 | 0.115 | -2.9 (inactive) | -0.462 | -0.201 | 1.13 | -1.69 (inactive) | -2.1 (inactive) | -1.26 (inactive) | 1.91 | 1.31 (inactive) | -0.166 | 0.404 | 0.185 | -0.209 |
| O=C1C2C=CC(C(O)c3ccccc3)N(Nc3ccccc3F)C2C(=O)N1c1ccccc1 (stereo not given) | -0.283 | 0.932 | 0.0248 | 0.373 | 0.99 | 0.801 | 0.834 | -2.14 (inactive) | 0.444 | -0.191 | 0.101 | 0.181 (inactive) | 0.815 (inactive) | 0.285 (inactive) | 2.61 | -0.106 (inactive) | -0.0381 | -0.0199 | 0.023 | -0.067 |
| CCCCO[C@H]1C[C@H]2C(I)=C[C@@H]1C(=O)[C@]21CO1 | -0.329 | 0.823 | -0.0706 | 0.0657 | -0.361 | -0.149 | -0.44 | 1.43 (inactive) | -0.323 | -0.236 | -0.429 | -1.88 (inactive) | -4.81 (inactive) | -1.68 (inactive) | -1.03 | -1.25 (inactive) | -0.126 | 0.359 | 0.0532 | -0.19 |
